Source: PubChem (several laboratories)
Sampled rows, rich in hits. Any-hit rate of the full collection: about 5.6%.
H9c2 protect: cardioprotection against H2O2-induced cell death, primary screen, uHTS, H9c2 cells, ATPLite luminescence; protection from H2O2 cell death, % at 20 µM; 0.63% of 360,000 active; H9c2 cardiomyocytes, H2O2 injury protection, 2 h;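 active = compounds giving at least 50% protection of heart cells from peroxide-induced death in the single-dose screen, raw or plate-pattern-corrected value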;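 note: 0% = DMSO wells with peroxide and 100% = DMSO wells without peroxide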
PHOSPHO1 block: PubChem AID 1565. 1.1% of 290,000 active. recombinant PHOSPHO1, absorbance phosphatase assay. Phosphoethanolamine/phosphocholine phosphatase (Homo sapiens), Q8TCT1. inhibition, % at 13.3 µM; in the data active = inhibition above about 60%
Target sequence (Q8TCT1 whole entry, looked up): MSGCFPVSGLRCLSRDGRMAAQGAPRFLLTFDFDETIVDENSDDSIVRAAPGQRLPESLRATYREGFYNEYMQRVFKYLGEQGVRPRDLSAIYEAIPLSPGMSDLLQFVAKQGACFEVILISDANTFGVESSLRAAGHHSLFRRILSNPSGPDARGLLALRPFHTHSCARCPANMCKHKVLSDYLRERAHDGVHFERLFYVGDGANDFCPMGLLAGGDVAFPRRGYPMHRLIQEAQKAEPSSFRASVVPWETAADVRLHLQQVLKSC
PfM18AAP inh: PfM18AAP inhibitors, malaria aminopeptidase, primary screen, biochemical, QFRET, recombinant enzyme; M18 aspartyl aminopeptidase (Plasmodium falciparum 3D7); 1.2% of 290,000 active; inhibition, % at 7.35 µM; H-Glu-NHMec fluorogenic cleavage; AID 1822, 2009;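 active = inhibition above the campaign mean inhibition over all tested compounds plus 3 SD, cut at about 28% in these data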;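 note: 0% = plate median of test compound wells and 100% = 2 mM ZnCl2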
ALR H2O2 inh: inhibitors of human ALR sulfhydryl oxidase, primary screen, biochemical, H2O2 detection, HRP-luminol luminescence, single point; inhibition, % (test concentration not listed); AID 485317, 2010; FAD-linked sulfhydryl oxidase ALR (Homo sapiens), P55789; 3.8% of 290,000 active; purified ALR, DTT oxidation;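 active = mean replicate inhibition above about 79%, with every replicate also reaching it, limit read from the data; inconclusive = only one of the two criteria met; inactive = mean below limit and not every replicate reaching it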
Target sequence (P55789 whole entry, looked up): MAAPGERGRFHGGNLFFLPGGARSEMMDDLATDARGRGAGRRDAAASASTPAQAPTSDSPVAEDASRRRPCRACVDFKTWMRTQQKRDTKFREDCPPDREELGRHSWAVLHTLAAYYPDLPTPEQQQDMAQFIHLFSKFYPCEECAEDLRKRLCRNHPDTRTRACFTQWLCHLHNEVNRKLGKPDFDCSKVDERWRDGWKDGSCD
PfGluPho inh: PfG6PD enzyme inhibitors, primary screen, biochemical, fluorescence intensity, uHTS | PfGluPho enzyme, NADPH resazurin-diaphorase fluorescence | AID 504690, 2011 | 0.78% of 350,000 active | glucose-6-phosphate dehydrogenase-6-phosphogluconolactonase (Plasmodium falciparum 3D7) | inhibition, % at 20 µM;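 active = inhibition reaching at least a set limit at 20 µM in the primary screen, cut at about 59% in these data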;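 note: 0% = DMSO wells with substrate and 100% = DMSO wells lacking glucose-6-phosphate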
* = called active by the depositor; ? = inconclusive; / = not tested or not shown.

SMILES	H9c2 protect	PHOSPHO1 block	PfM18AAP inh	ALR H2O2 inh	PfGluPho inh
COc1ccc(C2C=C(c3ccc(C)c(C)c3)Nc3ncnn32)c(OC)c1OC (stereo unspecified)	11	-7	11	/	-7
O=C(N/C(=C\c1ccccc1)C(=O)N1CCOCC1)c1ccccc1Cl	-1	63*	0	2	-5
Cc1cccc(-n2c(-c3ccco3)n[nH]c2=S)c1	3	4	12	86*	17
O=C(CCc1cn2ccccc2n1)NC1CCCc2c1cnn2-c1ccccc1F (stereo unspecified)	1	75*	3	-4	13
COc1ccc(-c2csc(/C(C#N)=C(\O)CSc3nccn3C)n2)cc1OC	33	36	3	86*	18
COc1cc(NS(=O)(=O)c2cc(NC(C)=O)ccc2OC)c(OC)cc1NC(=O)c1ccccc1	23	/	/	/	17
CCN(CC(=O)Nc1c(F)cccc1F)C(=O)c1ccccn1	-1	/	/	2	-5
COc1ccc(S(=O)(=O)Cc2ccc(C(=O)N3CCN(c4ccc(Cl)cc4)CC3)o2)cc1	-4	11	-2	86*	9
CC(C)Cn1c(=O)c(C(=O)NCc2ccccn2)c(O)c2ccccc21	56*	10	-4	/	-35
Cc1cc(N2C(=O)C(O)=C(C(=O)c3ccc(C)o3)C2c2ccc([N+](=O)[O-])cc2)no1 (stereo unspecified)	5	45	10	97*	-16
O=C(Nc1cc(S(=O)(=O)N2CCCCC2)ccc1N1CCCCC1)c1ccncc1	-5	6	-2	-1	5
CC1(C(=O)NS(=O)(=O)c2ccccc2Cl)CCN1C(=O)C/C=C/c1ccccc1 (stereo unspecified)	3	/	/	/	/
CCN(CC)c1ccc(CNC23CN4CN(CN(C4)C2)C3)cc1	1	0	6	98*	5
COc1ccc(-c2csc(=Nc3ccccc3)n2CCO)cc1	-10	19	30*	97*	0
CC(Sc1nnc(CN2CCCC2)n1Cc1ccccc1)C(=O)Nc1ccc(F)c(F)c1F (stereo unspecified)	3	/	/	/	-8
COc1ccc(/C=N/N2CCN(c3ccccc3OC)CC2)cc1OC	-2	18	0	32	-1
CSc1ccc(S(=O)(=O)Nc2ccc(S(=O)(=O)Nc3ccc(C)cc3)cc2)cc1	-3	9	-8	-1	-26
COc1cc(NS(=O)(=O)c2ccc(N/C=C\C(=O)c3ccc(F)cc3)cc2)nc(OC)n1	-2	6	4	5	-34
Cc1cccc(-n2ccnc2SCC(=O)Nc2cccc(S(=O)(=O)NC3=NCCC3)c2)c1C	-4	/	/	/	3
CC(C)COc1ccc(CNC(=S)N/N=C/c2ccc([N+](=O)[O-])cc2)cc1	-9	95*	3	/	7
CC1=C(C(=O)N(C)C)CC(CC(=O)NCCCN(C)C)C(=O)N1CCC1=CCCCC1 (stereo unspecified)	14	/	/	/	12
COc1cccc(N2CCN(Cc3nnnn3C3CCCCC3)CC2)c1	-2	10	5	89*	-10
Cc1ccc(Nc2c(-c3ccccn3)nc3cc(C)ccn23)cc1	-4	-10	8	98*	4
COc1ccc(OC)c(S(=O)(=O)Nc2ccc(O)c3ccccc23)c1	-39	17	8	38	37
S=c1[nH]nc(-c2ccccc2)n1Cc1ccccc1	-2	105*	20	49	24
SMILES	H9c2 protect	PHOSPHO1 block	PfM18AAP inh	ALR H2O2 inh	PfGluPho inh
CNc1nnc(CSc2nc3ccccc3s2)s1	-2	-2	7	99*	-3
COc1cc(C(=O)NCC2CCCO2)ccc1OCc1ccccc1Cl (stereo unspecified)	1	/	-1	3	-22
O=C(CSc1nncc2ccccc12)Nc1ccc(F)cc1	1	30	-3	-7	-8
COc1ccc(-n2c(C)cc(C(=O)Cn3nnc4ccccc4c3=O)c2C)cc1	-6	19	-13	-3	30
S=C(Nc1ccccc1)N(CCN1CCOCC1)Cc1cccc(Cl)c1	0	46	3	/	2
Cc1c(-c2ccccc2)oc2c(C(=O)OCC(=O)Nc3ccc(C(N)=O)cc3)cccc2c1=O	74*	3	-7	-2	-15
CC(C)NC(=O)N(C)C[C@H]1Oc2c(NC(=O)C3CC3)cccc2C(=O)N([C@H](C)CO)C[C@@H]1C	-6	/	/	4	-10
CCOC(=O)c1c(C)nc2sc3c(=O)n(-c4ccc(C(C)=O)cc4)cnc3c2c1-c1ccc(OC)cc1	68*	-11	-7	-2	-21
O=C(O)c1ccccc1C(=O)N1CCN(Cc2ccc3c(c2)OCO3)CC1	1	36	29*	/	-4
CC(C)C(=O)NN(C(=O)C(C)C)c1nc2ccccc2s1	0	20	3	95*	-16
N#CCC(=O)Nc1ccc(C(=O)OCC(=O)NNC(=O)c2ccc(Cl)cc2)cc1	-5	/	/	67	-9
O=C(COC(=O)c1ccc(O)cc1)NCCC1=CCCCC1	-9	53	-10	0	-21
CCc1nc2ccc(C(=O)NCc3cccs3)cn2c1N(C)Cc1nccs1	48*	/	/	/	/
COc1cc2c(cc1NC(=O)CSc1cccc[n+]1[O-])oc1ccccc12	23	7	2	96*	15
Cc1ncc(CO)c(CNc2ccc(Oc3ccccc3)cc2)c1O	-20	48	3	98*	-7
Oc1ccc(C=NN=Cc2ccco2)c(O)c1	-16	/	/	/	11
Cc1cccn2c(=O)c3cc(C(=O)NCCN4CCOCC4)c(=N)n(Cc4ccc(F)cc4)c3nc12	10	32	6	-25	24
O=C1CNC(=S)N1c1nc2ccccc2s1	3	13	19	95*	-4
Cc1n[nH]c(=S)n1/N=C/c1c(O)ccc2ccccc12	7	-144	2	-14	36
O=C(c1cc(COc2cccc3cnccc23)on1)N1CCCC(CCCO)C1 (stereo unspecified)	-18	63*	4	-9	-24
Cc1cc(N)ccc1N=Nc1c(C)n(C)n(-c2ccccc2)c1=O	2	-10	2	99*	13
CN(CC(=O)Nc1cccc(F)c1)CC(=O)N(C)CC(=O)Nc1ccccc1Br	-2	/	/	/	1
C/C(=N\NC(=O)CC#N)c1cc2ccccc2oc1=O	12	30	5	45	-11
CCC(=O)N1CCCC1(C)C(=O)Nc1cc(OC)ccc1OC (stereo unspecified)	-4	/	/	/	/
CN(C)c1cccc(C(=O)NNC(=S)NC2CCCC2)c1	-10	-42	3	99*	5
